The experiment has as its target T1, ZRANB2-F2 (Homo sapiens, UniProt O95218 O95218:65-95).
T1 chain: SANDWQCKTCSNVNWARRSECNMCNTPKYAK
Put plainly: FP; about 4-fold to 8-fold stated in p392. The following applies: tags: GST fusion (FA); label: 5'-fluorescein; ssRNA. The protocol:
Fluorescence Anisotropy titrations e.g., as shown in FIGS. 1D-F, 8 and 35, were carried out using standard protocols. In brief, 5′-Fluorescein-labeled RNA oligonucleotides were quantified by A₂₆₀, correcting for fluorescein absorbance by using A₄₉₃. For single-site experiments, the sequence […] (SEQ ID NO: 28), or single base mutants thereof, was used. For double-site experiments, two AGGUAA sites were separated by different length sequences as indicated, and the total oligonucleotide lengths were kept constant by the symmetrical addition of adenines to each end. […] Protein was titrated into this starting solution and anisotropy values measured on a Cary Eclipse fluorescence spectrophotometer fitted with manual polarizer and long-pass filters set to 475 and 515 nm for excitation and emission, respectively. […] Association constants were determined by nonlinear least squares regression analysis using a 1:1 binding model.
To determine whether changing arginine-82 (R82) would affect the binding preference of ZRANB2-F2 from GGU to GAU, the point mutation R82Q in ZNF 2 of ZRANB2 was made and the ability of both the wild type (W) protein and the R82Q mutant to bind to AGGUAA and AGAUAA was assessed by fluorescence anisotropy binding assays as described previously in Example 1.
The sequence AGAUAA showed a binding signal of roughly 4 fold lower than AGGUAA.
